Records with an inconclusive call do not appear. Where a call stands in place of a potency, no number is given. Activity calls are given as the source filed them. Calls come from the whole dose curve; as a rule, active = well fitted cell-killing curve with a large enough effect; inconclusive = small, poorly fitted or top-dose-only effect, or effect the other way; inactive = no such curve, though single readings can be large or run the other way.
assay: Quantitative High-Throughput drug screen in 47 multiple myeloma cell lines against the NCATS MIPE library collection: KMS27_JCRB cell viability assay (AID 1918970); conditions: KMS27 myeloma cells, CellTiter-Glo ATP viability, 48 h; viability (% of DMSO): at 45.8 µM (top of the series); note: nearly all actives have a fitted effect of over 30% in size
Summary of the method: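 Myeloma cells (500 per well) were exposed to MIPE 4.0 compounds for 48 h at 37 °C, 5% CO2; viability was read as ATP luminescence with CellTiter-Glo, normalized to DMSO-only (100%) and media-only (0%) wells.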
Potency is the fitted concentration of half-maximal effect.

Row | SMILES | Potency
1 | Nc1cccc2c1C(=O)N(C1CCC(=O)NC1=O)C2=O (configuration not stated) | inactive
2 | N#Cc1cc(NC(=O)Nc2nnc(-c3ccncc3)s2)ccc1-c1cn[nH]c1 | inactive
3 | C#Cc1cccc(Nc2ncnc3cc(OCCOC)c(OCCO)cc23)c1 | 0.0187 µM (active)
4 | O=C1c2c(O)cccc2[C@@H]([C@@H]2O[C@H](CO)[C@@H](O)[C@H](O)[C@H]2O)c2cc(CO)cc(O)c21 | inactive
5 | O=S(=O)(O)CCSSCCS(=O)(=O)O | inactive
6 | COc1cc(CCc2cc(NC(=O)c3ccc(N4C[C@@H](C)N[C@@H](C)C4)cc3)n[nH]2)cc(OC)c1 | 18.7 µM (active)
7 | CC(O)(C#Cc1ccc2c(c1)N(c1nc(N)ncc1Cl)CC2)c1nccs1 (configuration not stated) | 20.9 µM (active)
8 | CC(=O)N1CCN(c2ccc(OCc3nn(C)c(C)c3-c3cccc4c(CCCOc5cccc6ccccc56)c(C(=O)O)n(Cc5cccnc5)c34)cc2)CC1 | 0.0743 µM (active)
9 | NC1=N[C@H]2[C@H](CS[C@H]2CCCCC(=O)O)N1 | inactive
10 | CC(=O)N[C@H]1[C@@H]([C@H](O)[C@H](O)CO)OC(C(=O)O)=C[C@@H]1N=C(N)N | inactive
11 | C[C@H](CCC(=O)O)[C@H]1CC[C@H]2[C@@H]3[C@H](O)C[C@@H]4C[C@H](O)CC[C@]4(C)[C@@H]3CC[C@]12C | inactive
12 | CC[C@H]1OC(=O)[C@H](C)[C@@H](O[C@H]2C[C@@](C)(OC)[C@@H](O)[C@H](C)O2)[C@H](C)[C@@H](O[C@@H]2O[C@H](C)C[C@H](N(C)C)[C@@H]2O)[C@](C)(OC)C[C@@H](C)C(=O)[C@H](C)[C@@H](O)[C@]1(C)O | inactive
13 | COc1cc(C[C@@H](CO)[C@H](CO)Cc2ccc(O)c(OC)c2)ccc1O | 2.96 µM (active)
14 | COC(=O)[C@@H]1CC2=CC(=O)CC[C@]2(C)[C@@]23O[C@@H]2C[C@@]2(C)[C@H](CC[C@@]24CCC(=O)O4)[C@@H]13 | inactive
15 | C=C1C(=CC=C2CCC[C@]3(C)[C@@H]([C@H](C)CCCC(C)(C)O)CC[C@@H]23)C[C@@H](O)C[C@@H]1O | 1.66 µM (active)
16 | CC(=O)O[C@H]1C[C@@H]2CC[C@H]3[C@H]4C[C@H]([N+]5(C)CCCCC5)[C@@H](OC(C)=O)[C@@]4(C)CC[C@@H]3[C@@]2(C)C[C@H]1N1CCCCC1 | inactive

assay: Quantitative High-Throughput drug screen in 47 multiple myeloma cell lines against the NCATS MIPE library collection: KMS12BM_JCRB cell viability assay (AID 1918971); conditions: KMS12BM myeloma viability, CellTiter-Glo ATP, 48 h; series mostly up to 45.8 µM; note: nearly all actives have a fitted effect of over 35% in size
Summary of the method: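 Luminescent ATP measurement with CellTiter-Glo gives viability, scaled between DMSO-only wells (100%) and media-only wells (0%). Cells, 500 per well, faced library compounds for 48 hours at 37C.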

Row | SMILES | Potency
17 | CC(C)[C@H](CO)Nc1nc(Nc2cccc(Cl)c2)c2ncn(C(C)C)c2n1 | 20.9 µM (active)
18 | COc1cc2c(cc1O)CCC1C2CC[C@@]2(C)C1CC[C@@H]2O (some centres not stated) | 1.18 µM (active)
19 | C[N+](C)([O-])CCNc1ccc(NCC[N+](C)(C)[O-])c2c1C(=O)c1c(O)ccc(O)c1C2=O | 18.7 µM (active)
20 | O=C1c2c(O)cccc2[C@@H]([C@@H]2O[C@H](CO)[C@@H](O)[C@H](O)[C@H]2O)c2cc(CO)cc(O)c21 | inactive
21 | C[C@@H]1C(=O)O[C@H]2CC34[C@H]5C[C@@H](C(C)(C)C)C36[C@H](OC(=O)[C@@H]6O)O[C@@]4(C(=O)O5)[C@]21O (some centres not stated) | inactive
22 | CCCNC(=O)[C@H]1O[C@H]1C(=O)N[C@H](C(=O)N1CCC[C@@H]1C(=O)OC)C(C)CC (some centres not stated) | 5.26 µM (active)
23 | CC(=O)O[C@H]1C[C@@H]2CC[C@H]3[C@H]4C[C@H]([N+]5(C)CCCCC5)[C@@H](OC(C)=O)[C@@]4(C)CC[C@@H]3[C@@]2(C)C[C@H]1[N+]1(C)CCCCC1 | inactive
24 | COc1cc(C(C)C)c(Oc2cnc(NC(CO)CO)nc2N)cc1I | inactive
25 | COc1cc(CCc2cc(NC(=O)c3ccc(N4C[C@@H](C)N[C@@H](C)C4)cc3)n[nH]2)cc(OC)c1 | 11.8 µM (active)
26 | NC(=O)c1ncn([C@@H]2O[C@H](CO)[C@@H](O)[C@@H]2O)c1O | inactive
27 | O=C(CN1C(=O)C2(CCCC2)NC[C@H]1c1cc(F)cc(F)c1)Nc1ccc2c(c1)C[C@@]1(C2)C(=O)Nc2ncccc21 | inactive
28 | NC1=N[C@H]2[C@H](CS[C@H]2CCCCC(=O)O)N1 | inactive
29 | CC(=O)N[C@H]1[C@@H]([C@H](O)[C@H](O)CO)OC(C(=O)O)=C[C@@H]1N=C(N)N | inactive
30 | C[C@H](CCC(=O)O)[C@H]1CC[C@H]2[C@@H]3[C@H](O)C[C@@H]4C[C@H](O)CC[C@]4(C)[C@@H]3CC[C@]12C | inactive
31 | CN(C)CC(=O)N1CCC(c2ccc(NC(=O)c3ncc(C#N)[nH]3)c(C3=CCCCC3)c2)CC1 | inactive
32 | CNC(=O)c1cccc(-c2ccc3c(N4CCOC[C@H]4C)nc(N4CCOC[C@H]4C)nc3n2)c1 | 0.0166 µM (active)
33 | CON=C(C(=O)N[C@@H]1C(=O)N2C(C(=O)O)=C(CSC(=O)c3ccco3)CS[C@H]12)c1csc(N)n1 | inactive
34 | C[C@@H](NCc1cc2ccccc2[nH]1)c1cccc2ccccc12 | inactive
35 | C=C1C(=CC=C2CCC[C@]3(C)[C@@H]([C@H](C)CCCC(C)(C)O)CC[C@@H]23)C[C@@H](O)C[C@@H]1O | 20.9 µM (active)
36 | C[C@H]1COc2c(N3CCN(C)CC3)c(F)cc3c(=O)c(C(=O)O)cn1c23 | inactive
37 | CC(=O)O[C@H]1C[C@@H]2CC[C@H]3[C@H]4C[C@H]([N+]5(C)CCCCC5)[C@@H](OC(C)=O)[C@@]4(C)CC[C@@H]3[C@@]2(C)C[C@H]1N1CCCCC1 | inactive

Reference: PubChem BioAssay (NCATS)
